Test results reported in PubChem BioAssay AID1159580 (chemical genetic matrix, 2015).
Values joined by “and” are separate entries in the source; they are usually repeats but may differ in a detail not shown here. Equal entries are not always repeated. Out of some 5,500 compounds screened, about 2,000 (36%) were called active. Another 18% or so got no clear call; they are omitted. Rule as the data show it: active = normalized growth mostly below about 0.91 (no sharp cut-off); inconclusive = no clear call, values can overlap the other calls; inactive = mostly above about 0.92. The list shows a part of the results.

Assay: chemical genetic growth profiling, strain panel (AID 1159580);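 also: tested at 20 µM; growth read once vehicle control cultures reached saturation at 30 °C; 1 = growth at the plate median or of vehicle wells; lower values mean less growth of the strain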
Conditions: S. cerevisiae deletion strains, growth OD

Measured: normalized growth

CNC(=O)Oc1ccc2c(c1)[C@]1(C)CCN(C)[C@@H]1N2C
inactive: locus YAL013W, strain DEP1, hits give low values 1.03 | locus YAL021C, strain ccr4, hits give low values 1 | locus YAL026C, strain drs2, hits give low values 1 | locus YAL030W, strain snc1, hits give low values 1.02 | locus YBL061C, strain skt5, hits give low values 1.02 | locus YBR009C, strain hhf1, hits give low values 0.998 | locus YBR021W, strain FUR4, hits give low values 0.99 | locus YBR023C, strain chs3, hits give low values 1.02 | locus YBR171W, strain sec66, hits give low values 1.03 | locus YBR229C, strain ROT2, hits give low values 1.01 | locus YBR231C, strain swc5, hits give low values 1.01 | locus YBR279W, strain paf1, hits give low values 1.03 | locus YCL011C, strain gbp2, hits give low values 1.03 | locus YCL016C, strain dcc1, hits give low values 1.05 | locus YCL029C, strain bik1, hits give low values 1.01 | locus YCL061C, strain MRC1, hits give low values 1.01 | locus YCL069W, strain vba3, hits give low values 1.02 | locus YCR088W, strain abp1, hits give low values 1.02 | locus YDL005C, strain med2, hits give low values 1.02 | locus YDL035C, strain GPR1, hits give low values 1.01 | locus YDL040C, strain nat1, hits give low values 1 | locus YDL074C, strain BRE1, hits give low values 1.04 | locus YDL101C, strain DUN1, hits give low values 1.01 | locus YDL134C, strain PPH21, hits give low values 1.04 | locus YDL185W, strain tfp1, hits give low values 0.992 | locus YDL192W, strain arf1, hits give low values 1.02 | locus YDR001C, strain nth1, hits give low values 1.01 | locus YDR069C, strain doa4, hits give low values 0.998 | locus YDR101C, strain arx1, hits give low values 1.02 | locus YDR137W, strain rgp1, hits give low values 1.05 | locus YDR159W, strain sac3, hits give low values 0.969 | locus YDR162C, strain NBP2, hits give low values 1.03 | locus YDR195W, strain ref2 0.977 | locus YDR297W, strain sur2, hits give low values 1.01 | locus YDR318W, strain mcm21, hits give low values 1.01 | locus YDR334W, strain swr1, hits give low values 1.02 | locus YDR335W, strain msn5, hits give low values 1.01 | locus YDR388W, hits give low values 1.01 | locus YDR392W, strain spt3, hits give low values 0.816 | locus YDR502C, strain sam2, hits give low values 1.01 | locus YEL003W, strain gim4, hits give low values 1.01 | locus YEL037C, strain rad23, hits give low values 1.01 | locus YEL061C, strain CIN8 (second series), hits give low values 1.02 | locus YEL061C, strain CIN8, hits give low values 1.01 | locus YER015W, strain faa2, hits give low values 1.01 | locus YER016W, strain bim1, hits give low values 1.02 | locus YER110C, hits give low values 1.02 | locus YER111C, strain swi4, hits give low values 1.01 | locus YER155C, strain BEM2 (second series), hits give low values 0.99 | locus YER155C, strain BEM2, hits give low values 0.993 | locus YER167W, strain BCK2, hits give low values 1.02 | locus YFR010W, strain ubp6, hits give low values 1.01 | locus YGL078C, strain dbp3, hits give low values 1.01 | locus YGL086W, strain mad1, hits give low values 0.999 | locus YGL167C, strain pmr1, hits give low values 1.02 | locus YGL173C, strain kem1, hits give low values 1.01 | locus YGL227W, strain vid30, hits give low values 1.01 | locus YGL240W, strain doc1, hits give low values 0.992 | locus YGL248W, strain PDE1, hits give low values 1.01 | locus YGL253W, strain hxk2, hits give low values 0.989 | locus YGR135W, strain pre9, hits give low values 1.03 | locus YGR229C, strain SMI1, hits give low values 1.01 | locus YGR252W, strain gcn5, hits give low values 1.03 | locus YHR013C, strain ard1, hits give low values 0.981 | locus YHR027C, strain rpn1, hits give low values 1.03 | locus YHR030C, strain SLT2, hits give low values 1.01 and 0.983 | locus YHR079C, strain IRE1 (second series), hits give low values 1 | locus YHR079C, strain IRE1, hits give low values 0.97 | locus YHR094C, strain hxt1, hits give low values 1.01 | locus YHR129C, strain ARP1, hits give low values 1.02 | locus YHR142W, strain chs7, hits give low values 1.04 | locus YHR200W, strain rpn10, hits give low values 1.01 | locus YIL066C, strain RNR3, hits give low values 1 | locus YIL073C, strain SPO22, hits give low values 0.995 | locus YIL125W, strain kgd1, hits give low values 0.999 | locus YIR030C, strain dcg1, hits give low values 0.992 | locus YJL092W, strain hpr5, hits give low values 1.01 | locus YJL095W, strain BCK1 (second series), hits give low values 1.03 | locus YJL095W, strain BCK1, hits give low values 1.04 and 0.989 | locus YJL115W, strain asf1, hits give low values 1.02 | locus YJL129C, strain trk1, hits give low values 1.08 | locus YJL134W, strain LCB3, hits give low values 1.01 | locus YJL154C, strain vps35, hits give low values 1.01 | locus YJL164C, strain tpk1, hits give low values 0.992 | locus YJL166W, strain qcr8, hits give low values 1.02 | locus YJL168C, strain set2, hits give low values 1.01 | locus YJL187C, strain SWE1 (second series), hits give low values 1.03 | locus YJL187C, strain SWE1, hits give low values 1.01 | locus YJR043C, strain POL32, hits give low values 1.04 | locus YJR066W, strain TOR1, hits give low values 0.954 | locus YJR075W, strain HOC1, hits give low values 1.03 | locus YKL009W, strain mrt4, hits give low values 1.02 | locus YKL068W, hits give low values 0.999 | locus YKL085W, strain MDH1 (second series), hits give low values 0.997 | locus YKL085W, strain MDH1, hits give low values 0.997 | locus YKL160W, strain elf1, hits give low values 1.02 | locus YKL190W, strain CNB1, hits give low values 1.01 | locus YKR001C, strain vps1, hits give low values 1.02 | locus YKR026C, strain gcn3, hits give low values 1.02 | locus YKR091W, strain srl3, hits give low values 1.02 | locus YLL001W, strain dnm1, hits give low values 1.07 | locus YLL026W, hits give low values 1.01 | locus YLL041C, strain sdh2, hits give low values 1 | locus YLR027C, strain aat2, hits give low values 0.998 | locus YLR039C, strain RIC1, hits give low values 1.12 | locus YLR058C, strain SHM2, hits give low values 1.01 | locus YLR102C, strain apc9, hits give low values 1 | locus YLR113W, strain HOG1, hits give low values 0.991 | locus YLR221C, strain rsa3, hits give low values 1.04 | locus YLR258W, strain gsy2, hits give low values 1 | locus YLR262C, strain YPT6 (second series), hits give low values 1.05 | locus YLR262C, strain YPT6, hits give low values 1.19 | locus YLR268W, strain sec22, hits give low values 1.02 | locus YLR320W, strain mms22, hits give low values 1.06 | locus YLR330W, strain CHS5, hits give low values 1.01 | locus YLR342W, strain FKS1 (second series), hits give low values 1.03 | locus YLR342W, strain FKS1, hits give low values 1.02 | locus YLR357W, strain rsc2, hits give low values 1.02 | locus YLR370C, strain arc18, hits give low values 1.03 | locus YLR371W, strain rom2, hits give low values 1 | locus YLR384C, strain iki3, hits give low values 1.02 | locus YLR418C, strain cdc73, hits give low values 0.991 | locus YML016C, strain PPZ1, hits give low values 1.01 | locus YML032C, strain rad52, hits give low values 1.01 | locus YML120C, strain ndi1, hits give low values 1.05 | locus YML124C, strain tub3, hits give low values 1.01 | locus YMR058W, strain fet3, hits give low values 1.01 | locus YMR078C, strain ctf18, hits give low values 0.996 | locus YMR125W, strain sto1, hits give low values 1.04 | locus YMR129W, hits give low values 1.01 | locus YMR205C, strain PFK2, hits give low values 1.02 | locus YMR223W, strain ubp8, hits give low values 1.01 | locus YMR231W, strain pep5, hits give low values 1 | locus YMR263W, strain SAP30, hits give low values 1.01 | locus YMR307W, strain GAS1, hits give low values 1.03 | locus YNL067W, strain RPL9B, hits give low values 1.03 | locus YNL071W, strain lat1, hits give low values 1.01 | locus YNL128W, strain TEP1, hits give low values 1.01 | locus YNL183C, strain NPR1, hits give low values 0.944 | locus YNL209W, strain ssb2, hits give low values 1.02 | locus YNL233W, strain BNI4, hits give low values 1.02 | locus YNL248C, strain rpa49, hits give low values 0.969 | locus YNL250W, strain rad50, hits give low values 1.01 | locus YNL271C, strain bni1, hits give low values 0.999 | locus YNL298W, strain CLA4, hits give low values 1.01 | locus YNL307C, strain MCK1, hits give low values 1.01 | locus YNL322C, strain KRE1 (second series), hits give low values 1.02 | locus YNR049C, strain mso1, hits give low values 1.01 | locus YNR052C, strain pop2, hits give low values 1 | locus YOL006C, strain TOP1, hits give low values 0.963 | locus YOL012C, strain htz1 0.928 | locus YOL147C, strain pex11, hits give low values 1 | locus YOR001W, strain rrp6, hits give low values 0.96 | locus YOR061W, strain CKA2, hits give low values 1.02 | locus YOR069W, strain VPS5, hits give low values 1.01 | locus YOR070C, strain gyp1, hits give low values 1.03 | locus YOR080W, strain dia2, hits give low values 1.02 | locus YOR083W, strain WHI5, hits give low values 1.03 | locus YOR106W, strain vam3, hits give low values 1.04 | locus YOR136W, strain idh2, hits give low values 1.02 | locus YOR144C, strain elg1, hits give low values 1.01 | locus YOR184W, strain ser1, hits give low values 1.06 | locus YOR231W, strain MKK1, hits give low values 0.96 | locus YOR265W, strain rbl2, hits give low values 1.01 | locus YOR270C, strain vph1, hits give low values 1.13 | locus YOR290C, strain snf2, hits give low values 1.07 | locus YOR316C, strain cot1, hits give low values 1.02 | locus YPL051W, strain arl3, hits give low values 0.978 | locus YPL078C, strain atp4, hits give low values 0.997 | locus YPL106C, strain sse1, hits give low values 1.06 | locus YPL240C, strain hsp82, hits give low values 1.03 | locus YPL241C, strain CIN2, hits give low values 1.01 | locus YPL256C, strain CLN2, hits give low values 0.986 | locus YPR119W, strain clb2, hits give low values 1.01 | locus YPR141C, strain kar3, hits give low values 1.01 | locus YPR163C, strain tif3, hits give low values 1.03 | locus YPR167C, strain met16, hits give low values 1.01 | strain wtn01, hits give low values 1.01
